# The supplement of paper PMC3334620
# In all, about 33,000 sequences were measured (“E-score (-0.5 to 0.5)”: median about -0.035, highest 2% from about 0.34 on). The sample holds the highest values, similar sequences and a random draw of the others, so the mix is not that of the screen.
# Biological target: T1, Mot3 (UniProt P54785)
# T1 sequence: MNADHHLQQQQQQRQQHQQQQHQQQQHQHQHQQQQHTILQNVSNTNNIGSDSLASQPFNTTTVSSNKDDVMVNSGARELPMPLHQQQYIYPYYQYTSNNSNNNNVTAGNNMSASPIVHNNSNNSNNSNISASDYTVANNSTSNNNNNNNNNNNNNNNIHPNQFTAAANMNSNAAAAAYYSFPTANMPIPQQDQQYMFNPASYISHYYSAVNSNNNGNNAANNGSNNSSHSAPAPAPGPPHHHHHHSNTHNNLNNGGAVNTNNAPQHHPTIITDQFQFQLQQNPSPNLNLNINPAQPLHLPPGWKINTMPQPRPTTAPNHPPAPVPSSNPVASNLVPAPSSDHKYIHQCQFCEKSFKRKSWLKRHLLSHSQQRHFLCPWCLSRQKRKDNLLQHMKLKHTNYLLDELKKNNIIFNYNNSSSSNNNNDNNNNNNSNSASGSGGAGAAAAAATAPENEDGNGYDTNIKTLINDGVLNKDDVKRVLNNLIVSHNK
# Experiment: PBM E-score (8-mer binding enrichment) (E-score (-0.5 to 0.5)); higher = stronger / more preferred TF binding
# Conditions: protein concentration: 200 nM; construct: GST-full length
# Protocol: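 Universal 'all 10-mer' protein binding microarrays (Agilent AMADID 015681) probed with GST-tagged S. cerevisiae TFs (full-length or DBD) made by in vitro transcription/translation (PURExpress), about 100-200 nM. Bound TF was detected with fluorescent anti-GST. Each ungapped 8-mer (which stands for itself and its reverse complement) is scored by the PBM enrichment score (E-score), a modified Wilcoxon-Mann-Whitney statistic from -0.5 to +0.5, computed with the Universal PBM Analysis Suite. Scale: above 0.35 generally sequence-specific binding.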
row,Sequence,PBM E-score
1,AAACTGAA,0.0399
2,GAAGGTAA,0.397
3,CTTAAAGC,0.00562
4,ACCAGTAG,-0.0459
5,CCATGTAG,0.346
6,AAAGGAAC,0.456
7,CTTTCCTA,0.399
8,AATGTTAA,0.279
9,CTCTAACA,0.0488
10,ATAGTGCA,0.134
11,ATGTTTAG,0.279
12,GAGGCACC,0.463
13,GTGTAAAA,0.377
14,ACAGTGGG,-0.0834
15,TCGTGCCA,-0.155
16,CACGCGCC,0.181
17,AATACACG,0.394
18,CTTTGGCC,0.0624
19,TAGAGAAA,-0.0644
20,AAAGGTAT,0.102
21,ACCAAATC,-0.166
22,TACATGAA,0.375

row,Sequence,PBM E-score
1,GGTTAAAA,0.194
2,AAAAGGAG,0.0569
3,ACAGCTGT,-0.0347
4,CGCGTAAA,0.392
5,GAACCATC,-0.0773
6,CGCGGAAG,-0.172
7,GACTTGCC,0.127
8,ACCGGTGA,-0.16
9,CGCGTAAC,0.225
10,ATTTAACC,0.0628
11,GACTGCAC,-0.0356
12,CAAGGCAA,0.479
13,ATTCTGAG,0.0253
14,CATAGGCG,0.0696
15,CCGACCAC,-0.189
16,AGAGGCAA,0.409
17,CCTAGAAA,0.0447
18,CGCACGCA,-0.03
19,ATCAATAA,0.0626
20,GACAGAAA,0.0469
21,ACGGCGTG,0.0736
22,ACACAGCG,0.318

row,Sequence,PBM E-score
1,AAATGTTA,0.288
2,GGGTACGA,-0.148
3,GCCCAACA,0.146
4,CTGAGGTC,-0.255
5,ACAGAACT,-0.0328
6,ACTTTCCT,0.383
7,AGCGCTTG,-0.185
8,CGTTTGTC,-0.0445
9,ACCTGCGA,0.0659
10,GGCTCGTA,0.112
11,ATTGTGTA,0.346
12,AATACACC,0.271
13,TAAAAGCA,-0.123
14,CACCCTTC,-0.121
15,AACTTGCC,0.204
16,CTACGCTC,-0.0123
17,CAAGGTAC,0.376
18,GATCGCAA,-0.129
19,AGGAAACT,0.421
20,AGGCATAG,0.274
21,GAGGAACA,0.176
22,ACACAACA,0.307

row,Sequence,PBM E-score
1,AAACTTCG,0.0118
2,AGGCACAT,0.49
3,CAGAAACG,0.0904
4,ACTGTGTA,0.349
5,AAGCAGAC,-0.0963
6,CTTTCCTC,0.0989
7,ATGCCTGC,0.407
8,AACGTGCG,0.0588
9,CACAGGGG,0.118
10,ACACCTAA,0.168
11,CGTGTATA,0.4
12,AGGAACCA,0.419
13,GCGGGTCA,0.0734
14,CGACTTTC,0.0333
15,GATAGGGA,-0.155
16,CCTTTCTC,-0.0866
17,AGGAAATG,0.262
18,GTACCTTA,0.355
19,GAGCCCAA,-0.136
20,GGTACCCA,0.00798
21,CCAACTCC,-0.135
